# ChEMBL document CHEMBL1857833, “Screening and optimization of specific chemical series against human African Trypanosomiasis (HAT)”
# Values joined by “and” are separate entries in the source; they are usually repeats but may differ in a detail not shown here. Equal values may be shown once. Hit rate of the full screen: of about 4,400 compounds, about 390 (8.9%) showed an effect of 50% or more. Only a selection was taken, and strong results are over-represented in it overall.
# System: Trypanosoma brucei
# Experiment: DNDI: Inhibition of Human African Trypanosomiasis, SBRI 427, in vitro at 2 ug.mL-1
# Type: functional
row,Compound,% inhibition
1,Clc1ccc(-c2nc(CN(Cc3ccccn3)Cc3ccccn3)co2)c(Cl)c1,58%
2,Brc1ccc(-c2nc(CNCc3cccnc3)co2)cc1,-36%
3,Cc1cc(Oc2ccc(/C(=N/O)NC3CC3)cn2)cc(C(C)C)c1,62%
4,Cc1ccc(CN/C(=N\O)c2cccnc2Oc2c(F)cccc2F)o1,0%
5,CC1CC(C)CN(/C(=N\O)c2ccnc(Oc3ccc(F)c(F)c3)c2)C1 (stereo not given),5%
6,CN(Cc1cccnc1)/C(=N\O)c1ccc(Oc2ccc3ccccc3c2)nc1,9%
7,CSCCN/C(=N\O)c1cccnc1Oc1c(F)cccc1F,78%
8,Cc1ccccc1-c1nc(CN2CC(C)CC(C)C2)co1 (stereo not given),6%
9,CCOc1ccccc1CNCc1coc(-c2ccc(OC)cc2)n1,-13%
10,Cc1cc(C)cc(Oc2ccc(/C(=N/O)N3CCN(C4CCCC4)CC3)cn2)c1,0%
11,Cc1cccc(Oc2nc(C)ccc2/C(=N/O)N2CCSCC2)c1,1%
12,CC(C)c1cccc(Oc2cc(/C(=N/O)N3Cc4ccccc4C3)ccn2)c1,67%
13,CCOc1ccccc1-c1nc(CNC2CCCCCCCCCCC2)co1,99%
14,Cc1cccc(-c2nc(CNCc3ccc(C(C)(C)C)cc3)co2)c1,-9%
15,COCC(C)N/C(=N\O)c1cccnc1Oc1cccc(C(F)(F)F)c1 (stereo not given),1%
16,CC(C)c1cccc(Oc2ccc(/C(=N/O)N(C)Cc3cccnc3)cn2)c1,99%
17,Cc1cccc(Oc2nc(C)ccc2/C(=N/O)NC2CCCC2)c1,11%
18,O/N=C(\NCc1ccccc1F)c1cccnc1OCC(F)(F)F,-12%
19,CCC(C)(C)N/C(=N\O)c1ccc(Oc2cccc3c2OC(C)(C)C3)nc1,11%
20,CC(C)C(C)NCc1coc(-c2cccc(F)c2)n1 (stereo not given),8% and 16%
21,Cc1ccc(-c2nc(CN(Cc3ccccn3)Cc3ccccn3)co2)cc1,83%
22,Cc1cc(C)cc(CN/C(=N\O)c2ccc(C)nc2OCc2ccccn2)c1,80%

row,Compound,% inhibition
1,COc1ccc(-c2nc(CNC(C)c3cccc4ccccc34)co2)cc1 (stereo not given),13%
2,Cc1ccc(Oc2nc(C)ccc2/C(=N/O)NCc2ccccc2C)c(C)c1,43%
3,Brc1ccccc1-c1nc(CNC2CCc3ccccc32)co1 (stereo not given),7%
4,CCOc1cccc(-c2nc(CNCCC3CCCN3C)co2)c1 (stereo not given),99%
5,COc1ccc(-c2nc(CNCc3cccc(C(F)(F)F)c3)co2)cc1,-13%
6,CC(C)COc1ncccc1/C(=N/O)NCc1ccco1,3%
7,c1ccc(C(c2ccccc2)N2CCN(Cc3coc(-c4ccco4)n3)CC2)cc1,0%
8,COc1ccc(Oc2ncccc2/C(=N/O)N2CCCCC2)cc1,7%
9,CN(CCc1ccccn1)Cc1coc(-c2ccc(Cl)cc2Cl)n1,-26%
10,Cc1cc(N)nn1Cc1coc(-c2ccc(OC(F)(F)F)cc2)n1,97%
11,COc1cccc(Oc2ccc(/C(=N/O)NC3CCN(Cc4ccccc4)C3)cn2)c1 (stereo not given),-3%
12,CC1CCC(N/C(=N\O)c2ccnc(Oc3cccc4cnccc34)c2)CC1 (stereo not given),10%
13,CN(CCC#N)Cc1coc(-c2cccc3ccccc23)n1,7%
14,Cc1cccc(-c2nc(CNC(C)c3cccc4ccccc34)co2)c1 (stereo not given),14%
15,Oc1ccc(-c2nc(CNCc3ccccc3)co2)cc1,1%
16,O/N=C(\NCc1cc(F)ccc1F)c1cccnc1Oc1ccc(Cl)cc1,12%
17,Cc1ccc(N(C)Cc2coc(-c3ccccc3Cl)n2)cc1,-9%
18,CCOC(=O)C1CCN(Cc2coc(-c3cccc(OC)c3)n2)CC1,37%
19,O/N=C(/c1ccnc(Oc2cccc3cnccc23)c1)N1CCN(c2ccccc2)CC1,7%
20,Brc1ccccc1-c1nc(CNCCN2CCOCC2)co1,9%
21,CCOc1ccccc1N(Cc1ccccc1)Cc1coc(-c2ccc(O)cc2)n1,-16%
22,COc1ccc(-c2nc(CNc3cc(C(C)(C)C)nn3C)co2)cc1,7%

row,Compound,% inhibition
1,COc1ccc(CNCc2coc(-c3cccs3)n2)cc1OC,-8%
2,CCOc1ccc(-c2nc(CN3CCC(N4CCCCC4)CC3)co2)cc1,9%
3,Cc1ccc([C@@H](C)NCc2coc(-c3ccc(Cl)cc3Cl)n2)cc1,14%
4,Cc1ccc(/C(=N/O)NCc2ccc(C)o2)c(OCc2ccccc2F)n1,18%
5,CCC(C)(C)N/C(=N\O)c1ccc(Oc2cccc(C)c2)nc1,67%
6,CN(/C(=N\O)c1cccnc1OCc1ccccc1F)c1ccccc1,98%
7,O/N=C(/c1cccnc1OCc1ccccc1F)N1CCCc2ccccc21,-20%
8,CCN(CCC#N)Cc1coc(-c2cccc3ccccc23)n1,10%
9,Cc1ccc(/C(=N/O)NCC2CCCO2)c(Oc2cc(Cl)ccc2Cl)n1 (stereo not given),85%
10,O/N=C(\NCCN1CCOCC1)c1cccnc1Oc1ccc2c(c1)CCCC2,8%
11,Oc1ccc(-c2nc(CNCc3ccccc3C(F)(F)F)co2)cc1,18%
12,O/N=C(\NCc1ccccc1)c1ccc(Oc2c(F)c(F)cc(F)c2F)nc1,30%
13,O/N=C(\NCCN1CCOCC1)c1cccnc1Oc1ccc2ccccc2c1,-10%
14,Cc1cc(C)cc(Oc2ccc(/C(=N/O)n3cnc(C)c3)cn2)c1,1%
15,CCOc1ccccc1Oc1ncccc1/C(=N/O)n1cnc(C)c1,16%
16,O/N=C(\NCc1ccncc1)c1ccc(Oc2c(F)c(F)cc(F)c2F)nc1,6%
17,COc1ccc(CNCc2coc(-c3cccc4ccccc34)n2)c(OC)c1,57%
18,Cc1ccc(/C(=N/O)N2CCSC2)c(Oc2ccc3oc4ccccc4c3c2)n1,14%
19,COc1ccc(-c2nc(CNCCCN3CCCCC3C)co2)cc1 (stereo not given),97%
20,COCC(C)NCc1coc(-c2ccc(Cl)cc2Cl)n1 (stereo not given),2%
21,O/N=C(\NC1CCC1)c1cccnc1OCC1CCCCC1,99%
22,O/N=C(\NCc1ccccn1)c1cccnc1Oc1ccc(Cl)cc1,10%

row,Compound,% inhibition
1,COc1ccc(Oc2ncccc2/C(=N/O)NCc2cc(C)cc(C)c2)cc1,79%
2,Brc1ccc(-c2nc(CNCCCn3ccnc3)co2)cc1,56%
3,C=C(C)CN(CC)Cc1coc(-c2cccc3ccccc23)n1,-7%
4,N/C(=N\O)c1ccnc(Oc2cc(Cl)ccc2Cl)c1,20%
5,COc1ccc(-c2nc(CN3CCN(c4ccccc4OC)CC3)co2)cc1,13%
6,Cc1ccc(/C(=N/O)NCc2cc(F)cc(F)c2)c(Oc2cc(Cl)ccc2Cl)n1,76%
7,CCOC(=O)N1CCN(Cc2coc(-c3ccccc3Cl)n2)CC1,8%
8,O/N=C(\NCC1CCCCC1)c1cccnc1Oc1ccc(-n2cncn2)cc1,90%
9,Brc1ccc(-c2nc(CNC34C[C@H]5C[C@@H](C3)C[C@@H](C4)C5)co2)cc1,62%
10,Cc1cc(C)cc(Oc2ccc(/C(=N/O)NC3CCC(C)CC3)cn2)c1 (stereo not given),82%
11,CCC(CC)N/C(=N\O)c1ccc(C)nc1Oc1ccc(SC)c(C)c1,6%
12,Cc1ccc(/C(=N/O)NCC2CC2)c(Oc2ccc3ccccc3c2)n1,17%
13,Fc1ccccc1-c1nc(CNCc2cccc3ccccc23)co1,24%
14,Cc1cccc(N2CCN(Cc3coc(-c4ccccc4F)n3)CC2C)c1 (stereo not given),-21%
15,Oc1ccc(-c2nc(CN3CCCCCC3)co2)cc1,9%
16,Cc1ccccc1-c1nc(CN(C)C2CCN(C)CC2)co1,28%
17,Cc1ccc(/C(=N/O)N(C)C2CCN(C)CC2)c(Oc2cccnc2)n1,9%
18,CCOC(=O)CC(C)NCc1coc(-c2ccc(Cl)cc2Cl)n1 (stereo not given),-1%
19,COc1cccc(CN/C(=N\O)c2ccc(Oc3ccc4oc5ccccc5c4c3)nc2)c1,16%
20,COc1cccc(-c2nc(CN3CCN(c4ccccc4)CC3)co2)c1,15%
21,COc1ccc(CNCc2coc(-c3ccc(F)cc3)n2)cc1,-33%
22,c1csc(-c2nc(CNCC3CCCO3)co2)c1 (stereo not given),2%

row,Compound,% inhibition
1,COCC(C)N/C(=N\O)c1ccnc(Oc2ccc(SC)cc2)c1 (stereo not given),86%
2,Cc1cc(C)cc(Oc2ccc(/C(=N/O)NC3CCCC3)cn2)c1,98%
3,COc1cc(CN(C)Cc2coc(-c3ccccc3C)n2)cc(OC)c1OC,-15%
4,O/N=C(/c1cccnc1Oc1ccc(F)cc1)N1Cc2ccccc2C1,4%
5,Cc1ccccc1NCc1coc(-c2ccccc2F)n1,-5%
6,COc1cc(-c2nc(CN3CCN(C)CC3)co2)cc(OC)c1OC,-2%
7,C1=C(CCNCc2coc(-c3cccs3)n2)CCCC1,-10%
8,Brc1ccc(-c2nc(CNC3CCN(Cc4ccccc4)C3)co2)cc1 (stereo not given),2%
9,CCOc1ccc(-c2nc(CNC3C[C@H]4C[C@@H]([C@@H]3C)C4(C)C)co2)cc1 (stereo not given in full),-5%
10,COCC(C)N/C(=N\O)c1ccc(Oc2cc(C)cc(C)c2)nc1 (stereo not given),1%
11,CCc1ccc(Oc2ncccc2/C(=N/O)N2CC(C)CC(C)C2)cc1 (stereo not given),15%
12,COc1ccc(-c2nc(CN3CCC(N4CCCC4)CC3)co2)cc1,-12%
13,CCOc1ccccc1-c1nc(CN(C)c2ccc(C)cc2)co1,-15%
14,CC(C)C(C)NCc1coc(-c2ccc(O)cc2)n1 (stereo not given),33%
15,Cn1nc(C(C)(C)C)cc1NCc1coc(-c2ccc(C(C)(C)C)cc2)n1,-5%
16,COc1ccc(CN/C(=N\O)c2ccc(Oc3ccc(Cl)cc3)nc2)cc1,6%
17,CCOc1ccc(-c2nc(CNC3CCN(Cc4ccccc4)C3)co2)cc1 (stereo not given),6%
18,Cc1ccc(/C(=N/O)NCc2ccc(C)o2)c(Oc2ccc3oc4ccccc4c3c2)n1,9%
19,Cc1ccc(/C(=N/O)NC2CCC(C)CC2)c(OCc2ccccn2)n1 (stereo not given),100%
20,O/N=C(/c1ccnc(Oc2ccc(Cl)cc2)c1)N1CCN(c2ccccc2)CC1,28%
21,c1ccc2c(-c3nc(CNCCCn4ccnc4)co3)cccc2c1,54%
22,Cc1cn(Cc2coc(-c3cccc4ccccc34)n2)cn1,1%
